From PubChem BioAssay
The list is not random: actives were taken first. Their share in the collection is about 12%.
FMDV inh: antivirals against foot and mouth disease virus; FMDV antiviral cell-based qHTS; Potency, µM (series often up to 57.9 µM), for inactives: top-dose activity change, negative = inhibition, hits mostly inhibitors; actives 1.2% (n = 410,000); AID 1159524; calls by dose curve; tested in HEK293T cells; note: read-out not given here; potency is the fitted concentration of half-maximal effect; % is set by controls: 0 for no effect and ±100 for the full control effect; nearly all actives have a fitted effect of over 45% in size
Sm TGR block: blocks Schistosoma mansoni thioredoxin glutathione reductase | Potency, µM (titrated, usually from 114 µM), without a hit: top-dose activity change, negative = inhibition, most hits filed as inhibitors | purified TGR, DTNB reduction, TNB absorbance 405 nm | Q962Y6 | actives 3% (n = 360,000); active = well fitted inhibition curve with a large enough effect; inconclusive = small, poorly fitted or top-dose-only effect; inactive = no such curve, though single readings can be large or run the other way; note: potency is the fitted concentration of half-maximal effect; % is set by controls: 0 for no effect and ±100 for the full control effect; nearly all actives have a fitted effect of over 60% in size
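Kinetic colorimetric format: TGR-catalysed, NADPH-driven DTNB reduction monitored via TNB absorbance. Enzyme dispensed at 20 nM; compound exposure 15 min at room temperature before reaction start.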
Shiga inhibitor: Shiga toxin inhibition | Vero cells, Shiga toxin protein synthesis inhibition reporter | inhibition, % at 38.7 µM | actives 9.2% (n = 290,000); in the data active = inhibition mostly above about 28%, no sharp cut-off; inactive = mostly below about 43%; note: 0% is about no effect
CHX counter: counter-screen for Shiga toxin inhibitors: cycloheximide protein synthesis inhibition; cell reporter, cycloheximide protein synthesis inhibition counterscreen; max response, %; actives 12% (n = 300,000); in the data active = max response mostly above about 13%, no sharp cut-off; inactive = mostly below about 14%; note: read at 38.3 µM for the half of the compounds with a filed dose; 0% is about no effect
* hit, by the source's call; ? = inconclusive; . = no result shown; + = active, no number.

SMILES	FMDV inh	Sm TGR block	Shiga inhibitor	CHX counter
CC(=O)N1CCc2cc([N+](=O)[O-])ccc21	-6%	.	.	.
Cc1ccc2c(CN3CCN(C(=O)c4ccco4)CC3)cc(=O)oc2c1C	-13%	45µM*	-12	1
O=C(NC(=S)Nc1nc(-c2ccc([N+](=O)[O-])cc2)cs1)c1ccco1	8%	?	51*	18*
Cc1ccccc1/C=N/Nc1ccnc2cc(Cl)ccc12	?	-1%	13	-2
COc1ccccc1-c1nc(-c2cccc(C)c2)no1	-5%	0%	122*	46*
COc1cc2oc(=O)cc(-c3ccc(-c4ccc(F)c(Cl)c4)cc3)c2c(OC)c1OC	-26%	.	-2	6
O=S(=O)(c1ccc2c(c1)OCCO2)N1CCC(c2nc3ccccc3[nH]2)CC1	?	1%	-16	-2
c1ccc(-c2nc(-c3cccnc3)n[nH]2)cc1	.	2%	17	31*
CCc1ccccc1NC(=O)Cn1c(=O)n(-c2ccc(C)cc2)c(=O)c2cc(OC)c(OC)cc21	-7%	5%	.	.
COc1ccccc1CNC(=O)c1ccc(Cn2c(SCc3ccccc3)nc3cccnc32)cc1	9%	2%	.	.
Cc1ccc(S(=O)(=O)CCC(=O)NCCc2ccccc2)cc1	5%	9%	-5	2
COc1ccc(C(=O)/C=C/c2ccc(OC)c(O)c2)c(F)c1	0%	3%	61*	68*
CC(C)(C)C(=O)Nc1ccc(C(=O)N/N=C/c2ccccc2OC(=O)c2ccccc2)cc1	0%	15%	-15	4
Cc1cccc(OCCSc2nc(N)cc(N)n2)c1	20%	-21%	45*	20*
COc1ccc2nc(NC(=O)/C=C/c3ccc4c(c3)OCO4)sc2c1	.	-12%	18	4
O=[N+]([O-])c1ccc2c(c1)nc1n2CCSC1	-5%	29%	-3	-2
COC(=O)c1[nH]c2ccc(F)cc2c1NC(=O)CCN1CCN(Cc2ccc3c(c2)OCO3)CC1	?	-26%	-4	-5
COc1cccc2cc(C(=O)Nc3ccc(CC(=O)O)cc3)c(=O)oc12	?	-6%	.	.
CC(=O)Cn1ncc(N(C)Cc2ccccc2)c(Cl)c1=O	18%	9%	64*	48*
COc1ccc(-n2nnnc2C2CCN(S(=O)(=O)c3ccc(NC(C)=O)cc3)CC2)cc1	?	5%	.	.
Cc1cccc(OCC(=O)Nc2ccc(N3CCN(C(=O)c4ccccc4)CC3)cc2)c1C	14µM*	2%	-5	-2
O=Cc1cn(Cc2ccccc2F)c2ccccc12	-8%	4%	1	2
Cc1ccc2nc3ccc(N4CCN(C)CC4)nn3c(=O)c2c1	-11%	-9%	57*	32*
CCOCCCNC(=O)C(c1ccc(C)cc1)N(Cc1ccc2c(c1)OCO2)C(=O)c1ccc(NC(C)=O)cc1 (stereo not given)	-19%	7%	.	.
CC(C)c1nnc(NC(=O)CSc2ccccc2)s1	11%	1%	18	34*
SMILES	FMDV inh	Sm TGR block	Shiga inhibitor	CHX counter
CC(C)CC(=O)Nc1ccc(-c2cn3cccnc3n2)cc1	73%	2%	88*	29*
O=C(Cn1cnc2onc(-c3ccc(F)cc3)c2c1=O)N1CCN(c2ccccc2F)CC1	-12%	8%	.	.
CNC(=S)N/N=C(\C)c1ccc(-n2ccnc2)cc1	-2%	-31%	-18	-2
CC(C)CCn1nnc2sc(-c3ccccc3)cc2c1=O	49%	-2%	.	.
CC1(C(=O)NC(=S)N(Cc2ccccc2)c2ccccn2)CC1(Cl)Cl (stereo not given)	36%	6%	30	22*
C[C@]1(O)CC(=O)C=C[C@H]1Nc1ccccc1	25µM*	.	.	.
COC(=O)c1nn(-c2ccc3c(c2)OCO3)cc1O	6%	14%	61	33*
Cc1ccc(C(=O)N/C(=C\c2ccccc2)C(=O)OCc2ccccc2)cc1	76%	-2%	71*	45*
Cc1ccc(CNC(=O)NC2CCCCC2)cc1	65%	-1%	55*	16*
Cc1ccc(C2Nc3cc(C)c(C)cc3-n3c(-c4ccccc4)c4c(=O)n(C)c(=O)n(C)c4c32)o1 (stereo not given)	-17%	-1%	.	.
COc1cc(SC)ccc1C(=O)Nc1ccccc1	20%	0%	94*	37*
